{"source": "PubChem BioAssay AID488815", "about": "(Broad Institute, 2010)", "note": "Results with a measured potency or affinity are listed apart. Results filed as inconclusive are left out. Values without a mark were called inactive. How the calls were made is not given here.", "data": [{"molecular_target": "CAAX prenyl protease 1 (Saccharomyces cerevisiae (strain ATCC 204508 / S288c)) (UniProt P47154)", "sequence (P47154 whole entry, looked up)": "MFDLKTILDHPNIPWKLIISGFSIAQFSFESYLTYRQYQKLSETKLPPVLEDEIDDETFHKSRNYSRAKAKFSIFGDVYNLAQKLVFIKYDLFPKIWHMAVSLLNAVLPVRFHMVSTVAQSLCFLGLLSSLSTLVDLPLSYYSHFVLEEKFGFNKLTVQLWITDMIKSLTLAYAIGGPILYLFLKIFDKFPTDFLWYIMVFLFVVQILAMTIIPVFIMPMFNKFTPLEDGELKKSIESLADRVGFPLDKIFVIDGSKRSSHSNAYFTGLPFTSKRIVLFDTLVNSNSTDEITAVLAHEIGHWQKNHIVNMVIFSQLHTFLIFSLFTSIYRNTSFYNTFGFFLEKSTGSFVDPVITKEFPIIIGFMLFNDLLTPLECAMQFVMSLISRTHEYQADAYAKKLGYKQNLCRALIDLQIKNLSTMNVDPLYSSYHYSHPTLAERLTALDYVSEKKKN", "experiment": "yeast CAAX protease Ste24 inhibition – biochemical, S. cerevisiae, plate reader, cherry-pick, dose response (AID 488815);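 further: 0% = neutral control wells and -100% = no enzyme wells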", "conditions": "series mostly up to 10 µM; activity change, negative = inhibition: at the top concentration", "units": {"activity change, negative = inhibition": "%"}, "values": [{"smiles": "CN1CCN(c2ccc([N+](=O)[O-])c(Sc3nncn3C)c2)CC1", "activity change, negative = inhibition": 9.28}, {"smiles": "CC(C)OCCCNC(=O)c1c(N)n(CC2CCCO2)c2nc3ccccc3nc12", "note": "(configuration not stated)", "activity change, negative = inhibition": -4.71}, {"smiles": "c1ccc(CCCN2CCN(CCOC(c3ccccc3)c3ccccc3)CC2)cc1", "activity change, negative = inhibition": 31.3}, {"smiles": "O=[N+]([O-])c1ccc(C[n+]2c(-c3ccccc3)cc(-c3ccccc3)cc2-c2ccccc2)cc1", "activity change, negative = inhibition": 51.8}, {"smiles": "Cc1ccnc(-n2c(-c3ccco3)nc3ccccc3c2=O)c1", "activity change, negative = inhibition": 22.4}, {"smiles": "CCOC(=O)[C@@H]1[C@H]2COc3ccc(Br)cc3[C@@H]2N2C(=O)N(c3cccc(C)c3)C(=O)[C@]12C", "activity change, negative = inhibition": 48.1}, {"smiles": "C=CCn1c(O)c(C(CC)=Nc2ccc(N(CC)CC)cc2)c(=O)[nH]c1=O", "activity change, negative = inhibition": -2.1}]}]}
